Bioassay records deposited in PubChem BioAssay by National Center for Advancing Translational Sciences (NCATS).
NPC1 promoter act = qHTS Assay for NPC1 Promoter Activators; Huh7 NPC1 promoter luciferase reporter, 24 h; Potency, µM (doses to about 9.22 µM), inactives show at the top dose activation, hits mostly activators; actives 2.4% (n = 320,000); AID 485313, 2010; further: % of control where 0% means no effect; nearly all actives have a fitted effect of over 60% in size
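Huh7 reporter cells (NPC1 promoter driving luciferase) are dosed with compound for 24 h at 37 °C, 5% CO2; luciferase detection reagent is then added and luminescence measured after 10 min at ambient temperature.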
Rab9 promoter act = qHTS Assay for Rab9 Promoter Activators; Huh7 Rab9 promoter-luciferase reporter, luminescence, 24 h; Potency, µM (highest dose often 9.22 µM), without a hit: at the top dose activation, negative = inhibition, usual class: activators; actives 2.8% (n = 320,000); further: % of control where 0% means no effect; nearly all actives have a fitted effect of over 60% in size
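Quantitative HTS format; Huh7 Rab9-luciferase reporter cells (1500/well) receive compound 2 h post-plating, incubate 24 h at 37 °C, then get luciferase reagent for 10 min before luminescence reading.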
ELG1 repair inh = qHTS screen for small molecules that inhibit ELG1-dependent DNA repair in human embryonic kidney (HEK293T) cells expressing luciferase-tagged ELG1; HEK293T ELG1-luciferase reporter, luminescence, 16 h; DNA damage induced by 5-fluorouridine; Potency, µM (series often up to 46.1 µM), without a hit: at the top dose activity change, negative = inhibition, most hits filed as inhibitors; actives 2.3% (n = 330,000); AID 504467, 2011; further: on the % scale 0 is the no-effect control and ±100 the full control effect; nearly all actives have a fitted effect of over 55% in size
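Step one: seed 2,000 cells per well. Step two: pin-transfer compound or DMSO alongside 5-fluorouridine. Step three: incubate 16 hr, 37 °C, 5% CO2. Step four: add ONE-Glo, wait 30 min, read luminescence.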
ELG1 genotox = qHTS screen for small molecules that induce genotoxicity in human embryonic kidney (HEK293T) cells expressing luciferase-tagged ELG1; HEK293T ELG1-luciferase reporter, luminescence, 16 h; actives 1.3% (n = 330,000); Potency, µM (series often up to 46 µM), for the others: at the highest dose activity change, positive = activation, actives largely listed as activators; further: % of control where 0% means no effect; nearly all actives have a fitted effect of over 60% in size
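Screening used a luciferase reporter fused to human ELG1 in HEK293T cells. Luminescence was read on a CCD plate imager after 16 hr exposure and 30 min ONE-Glo incubation.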
FLuc counter = qHTS profiling assay for firefly luciferase inhibitor/activator using purifed enzyme and Km concentrations of substrates (counterscreen for miR-21 project); Luciferin 4-monooxygenase (Photinus pyralis), P08659; Potency, µM (titrated, usually from 57.5 µM), for the others: top-dose activity change, negative = inhibition, most hits filed as inhibitors; purified FLuc, Km substrates, luminescence inhibition; actives 6.9% (n = 360,000); AID 588342, 2011;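 further: plate controls were vehicle for no effect and reference inhibitor for full effect; nearly all actives have a fitted effect of over 55% in size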
Target sequence (P08659 whole entry, looked up): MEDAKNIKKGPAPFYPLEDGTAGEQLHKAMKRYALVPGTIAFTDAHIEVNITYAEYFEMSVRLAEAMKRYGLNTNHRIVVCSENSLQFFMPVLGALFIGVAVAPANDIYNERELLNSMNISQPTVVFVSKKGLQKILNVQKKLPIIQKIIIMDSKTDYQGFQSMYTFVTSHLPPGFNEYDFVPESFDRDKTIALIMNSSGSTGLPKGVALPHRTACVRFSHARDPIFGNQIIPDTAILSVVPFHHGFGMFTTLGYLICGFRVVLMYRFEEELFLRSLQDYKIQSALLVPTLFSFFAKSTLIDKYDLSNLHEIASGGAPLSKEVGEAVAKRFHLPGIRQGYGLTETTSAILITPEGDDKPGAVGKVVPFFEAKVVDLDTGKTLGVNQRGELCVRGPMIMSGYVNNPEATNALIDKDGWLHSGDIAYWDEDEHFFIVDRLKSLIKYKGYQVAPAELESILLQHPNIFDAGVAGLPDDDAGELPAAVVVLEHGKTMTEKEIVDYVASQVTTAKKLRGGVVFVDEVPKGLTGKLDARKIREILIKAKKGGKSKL
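Biochemical qHTS of compounds, final roughly 60 µM downward over six points, against 10 nM purified firefly luciferase using Km concentrations of substrates (10 uM D-luciferin, 10 uM ATP) in Tris acetate pH 7.5 buffer; luminescence output.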
SMN2 splice up = qHTS Assay for Enhancers of SMN2 Splice Variant Expression; actives 2.8% (n = 210,000); AID 1458, 2008; HEK293 SMN2-luciferase splicing reporter, luminescence, 30-36 h; Potency, µM (series often up to 46.1 µM), for the others: top-dose activity change, positive = activation, hits mostly activators; further: % of control where 0% means no effect; nearly all actives have a fitted effect of over 55% in size
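qHTS luciferase splicing reporter: luminescence rises when SMN2 exon 7 is included in transfected HEK293 cells. Compound exposure lasted 30-36 h at 37C, with 4.5 mM final sodium butyrate as control, followed by a ONE-Glo read.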
* = called active by the depositor; u = inconclusive; x = not tested or not shown; ! = not confirmed by another sample; [ ] = dose if it differs, or a comment. An excerpt weighted towards active compounds, which were near 9.2% of everything screened. The call rests on the fitted dose curve; in most records, active means well fitted curve in the direction sought with a large enough effect; inconclusive means small, poorly fitted or top-dose-only effect, or another doubt; inactive means no such curve, though single readings can be large; an effect the other way counts as inactive or inconclusive. Potency means the concentration at half of the fitted maximal effect.

SMILES | NPC1 promoter act | Rab9 promoter act | ELG1 repair inh | ELG1 genotox | FLuc counter | SMN2 splice up
Cc1ccc(OCc2csc(N)n2)cc1 | u | 4µM* | u | u | 24µM* | 13µM*
CCc1ccc(NC(=O)CCC(=O)Nc2nnc(C(F)(F)F)s2)cc1 | 21% | 0% | 15% | 9% | 27µM* | x
CC(C)c1ccc2[nH]c(O)c(N=NC(=O)c3cccc(S(=O)(=O)N4CCCCC4)c3)c2c1 | -1% | -4% | 10µM* | -13% | -19% | x
COc1ccccc1-c1noc(-c2ccco2)n1 | 3.5µM* | 3.2µM* | u | 6.5µM* | 11µM* | 13µM*
COc1ccc(-c2cc(=O)c3ccccc3s2)cc1 | 1.4µM* | 0.89µM* | u | 2.3µM* | 1.1µM* | 4µM*
CC(=O)c1ccc(-n2c(-c3cc(-c4ccsc4)n[nH]3)n[nH]c2=S)cc1 | -4% | 0% | 9% | 11% | u | 8%
Cc1cc(Cl)ccc1NC(=S)NCc1ccccc1Cl | -4% | -2% | 1% | 0% | -1% | 22%
Cc1ccc(NC(=O)COC(=O)C2CC3C=CC2C3)cc1S(=O)(=O)N1CCCCC1 (configuration not stated) | -4% | 0% | -1% | -1% | -11% | -13%
CC1CCc2nc(NC(=O)C3COc4ccccc4O3)sc2C1 (configuration not stated) | u | u | u | u | 0.54µM* | -51%
CC1(c2ccccc2)NC(=O)N(Cc2ccc([N+](=O)[O-])cc2)C1=O (configuration not stated) | -5% | 0% | -6% | 0% | -1% | -24%
Fc1ccccc1-c1nc(-c2ccncc2)no1 | 1.8µM* | 1.8µM* | u | u | 8.5µM* | x
CCOC(=O)c1noc2nc(C)n(CC(=O)Nc3cccc(OC)c3)c(=O)c12 | x | x | x | x | -1% | x
Cc1ccc(NC(=O)N2CCN(C(=O)c3ccco3)CC2)cc1Cl | 1% | 7% | 0% | 10% | -15% | x
NC(=O)c1ccccc1NC(=O)/C=C/c1ccc(Cl)cc1 | 1.8µM* | 2.5µM* | u | 3.7µM* | 1.7µM* | 13µM*
CCOC(=O)C1=CN(Cc2cccc(Br)c2)S(=O)(=O)N(CC)C1C (configuration not stated) | x | x | 3% | -1% | x | x
CCc1cc(C(=O)OC)c(NC(=O)CN2CCN(C(=O)c3ccco3)CC2)s1 | -2% | 7% | 10µM* | -19% | 1% | x
Brc1ccccc1-c1nnc(-c2cccnc2)o1 | u | u | u | 18µM* | 15µM* | 2%
COC(=O)c1ccc(NC(=O)Cc2ccc(C)cc2)cc1 | 5% | 4% | 13% | 1% | 0% | -11%
CC(C)Sc1nc2sc3c(c2c(=O)n1Cc1ccccc1)CCCC3 | x | x | x | x | -5% | 1%
CC1=NN(C(=O)COc2cc(C)ccc2C(C)C)C(O)(c2ccccc2)C1 (configuration not stated) | -1% | -3% | 21µM* | -6% | 3% | x
O=C1CCc2cc(S(=O)(=O)NC3CCCCC3)ccc2N1 | 1% | 2% | 27% | 5% | 1% | x
CCCCc1nc2cc(C(=O)NCc3ccccn3)ccc2o1 | 2% | 12% | u | 7% | -10% | x
Cc1ccc(NC(=S)NC(=O)Cc2ccccc2)c(O)c1 | 22% | 3% | 23% | 6% | 15µM* | x
COc1ccc(C(=O)NCc2nnc(SCC(=O)Nc3nc4ccccc4s3)o2)cc1OC | 0% | -3% | -6% | 1% | 2% | u
CN1CCC(NC(=O)NC2CCCCC2)CC1 | -2% | -2% | 9% | -2% | -1% | x
SMILES | NPC1 promoter act | Rab9 promoter act | ELG1 repair inh | ELG1 genotox | FLuc counter | SMN2 splice up
O=C(CNc1ccccc1)N/N=C/c1c(O)ccc2ccccc12 | -25% | -25% | u | 8% | -16% | x
Cc1ccc(C(=O)Nc2nc3ccccc3c(=O)s2)cc1 | u | 1.3µM* | u | u | 0.76µM* | u
O=C(COC(=O)CNC(=O)c1ccc(F)cc1)Nc1cccc(S(=O)(=O)N2CCCC2)c1 | -4% | -6% | -5% | 2% | -13% | x
c1ccc(-c2nc(-c3ccccc3)c(Nc3ccc4ccccc4c3)o2)cc1 | x | x | x | x | x | 8%
Cc1c(C(=O)Nc2ccccc2F)sc2nc3n(c(=O)c12)CCC3 | 2.8µM* | 2.5µM* | u | u | 19µM*! | x
Cc1cc(C)c2c(n1)sc1c(=O)n(-c3cc(Cl)ccc3C)nnc12 | x | x | x | x | 7% | -6%
Cc1cc(C(=O)N2CCN(c3ccc([N+](=O)[O-])cc3)CC2)n[nH]1 | -9% | -2% | 1% | -3% | -1% | x
C=CCn1c(C)csc1=Nc1ccccc1C | -1% | 10% | 16% | 3% | u | 19%
CCn1c(SCC(=O)Nc2ccc(OC)cc2)nc2nc3c(cc2c1=O)COC(C)(C)C3 | -5% | -2% | 21µM* | -7% | 3% | x
O=C(COc1ccc2c(c1)OCO2)Nc1nncs1 | 14% | 26% | u | u | 9.5µM* | x
Cc1cc(-c2ccccc2)n(-c2ccccc2)n1 | u | u | u | u | 15µM* | x
CC(=O)Nc1ccc(S(=O)(=O)Oc2ccccc2N2CCCCC2)cc1 | -4% | 0% | 8.2µM* | -5% | -1% | x
CCOc1cc(C(=O)N=c2sccn2C)ccc1OC(F)F | 11% | u | 0% | 0% | -18% | x
CSc1ncc2c(n1)-c1cc(C)ccc1SC2 | -6% | -8% | -8% | 0% | -2% | -11%
CCCSc1ccc([C@H]2N[C@@](CC(C)C)(C(=O)OC)[C@H]3C(=O)N(CC)C(=O)[C@@H]23)cc1 | x | x | -13% | -2% | x | x
CSc1nc(N)nc2c1ncn2CC(=O)NCc1ccc2[nH]ccc2c1 | x | x | 23µM* | -6% | x | x
CCn1cc(CNC(=O)c2c(-c3c(Cl)cccc3Cl)noc2C)c(C)n1 | -2% | -7% | -8% | 0% | -3% | -10%
O=C(Nc1ccc(Cl)cc1Cl)NC1CCCC1 | 12% | u | u | 10% | -11% | 13%
c1ccc2c(C[C@@H]3CNCCN3CCC34CC5CC(CC(C5)C3)C4)cccc2c1 | x | x | 14% | 1% | x | x
Cc1ccc(NC(=O)C2C3CCCCC32)cc1[N+](=O)[O-] (configuration not stated) | u | u | u | u | 12µM* | x
Cc1ccc(NC(=O)c2oc3ccccc3c2NC(=O)c2ccc3c(c2)OCO3)cc1 | 1% | 16% | 12% | 5% | 6.7µM* | -11%
